In PubChem BioAssay AID2732 (Emory University Molecular Libraries Screening Center, 2010):
Out of some 220,000 compounds screened, about 8,200 (3.7%) were called active.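 The calls were made as follows: active = compounds that reduced the stress-induced luciferase reporter signal by more than about 70% of percent inhibition (limit read from the data); inactive = the rest.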 The entries come from a sample that favours actives as a whole.

Experiment: inhibitors of CHOP promoter induction, primary screen, cell-based, unfolded protein response, luciferase reporter (AID 2732);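 also: 0% = tunicamycin plus vehicle and 100% = wells without tunicamycin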
Details: CHO-K1 CHOP-promoter luciferase, tunicamycin-induced, 15-18 h; at 10 µM; hits give high values

Row | SMILES | inhibition
1 | O=C(CCn1c(=O)[nH]c2ccccc2c1=O)NCCCN1CCN(c2cccc(Cl)c2)CC1 | -9.62% (inactive)
2 | OC(CNCc1ccc2c(c1)OCO2)COc1ccccc1 (configuration not stated) | -20.3% (inactive)
3 | CN(C(=O)CCn1c(=S)oc2ccccc21)C1CCCCC1 | 4.79% (inactive)
4 | Cc1nnc(SCc2cc(=O)[nH]c(N3CCN(Cc4ccccc4)CC3)n2)s1 | 39.7% (inactive)
5 | CCC(=O)Nc1ccc2nc(C)n(Cc3ccccc3Cl)c(=O)c2c1 | -4.28% (inactive)
6 | CCN(CC)C(=O)CSC(Nc1cccc(F)c1)=C(C#N)C#N | -25.7% (inactive)
7 | C/C(=N\NC(=O)c1cc2c(s1)CCC(C)C2)c1cccnc1 (configuration not stated) | 6.64% (inactive)
8 | CCOC(=O)C1CCN(c2ncnc3c2oc2ccc(Br)cc23)CC1 | 21.9% (inactive)
9 | Cc1ccc(S(=O)(=O)NC(=O)Nc2nc(-c3ccc(F)c(F)c3)cs2)cc1 | 1.74% (inactive)
10 | Cc1ccc(C(=O)NNc2ncnc3ccccc23)cc1 | 3.67% (inactive)
11 | Cc1ccc(OCC(=O)Nc2ccc(-c3nc4ncccc4o3)cc2)cc1 | -4.24% (inactive)
12 | CC(=O)c1nnn(-c2ccc(Cl)cc2C#N)c1C | 13.8% (inactive)
13 | O=c1c(-c2ccccc2)coc2cc(O)ccc12 | 15.5% (inactive)
14 | Cc1nc(Cl)c(C#N)c2c1CCCC2 | 18.3% (inactive)
15 | CC12CCC(C(=O)N3CCN(c4ncccn4)CC3)(c3nc4ccccc4nc31)C2(C)C (configuration not stated) | 81.3% (active)
16 | C/C(Cl)=C\Cn1c(Nc2cccc(C)c2)nc2c1c(=O)n(C)c(=O)n2C | 76.1% (active)
17 | O=C1NC(Nc2nc3ccccc3s2)(C(F)(F)F)C(=O)N1C1CCCCC1 (configuration not stated) | 78.6% (active)
18 | CC1(C)COC(c2cccn2Cc2ccccc2Cl)=N1 | 71.8% (active)
19 | O=C(c1ccc(Cl)c([N+](=O)[O-])c1)N1CCN(c2ccccc2)CC1 | -20.4% (inactive)
20 | C/C(CC(=O)NC(C)c1ccccc1)=N\NC(N)=S (configuration not stated) | 0.93% (inactive)
21 | Cn1c(S(=O)(=O)O)nc2ccccc21 | 10.4% (inactive)
22 | Cn1nccc1NC(=O)Nc1ccc(OC(F)(F)F)cc1 | 0.64% (inactive)
23 | Cc1cc(NC(=O)CSc2nc(C(C)C)nc3sc4c(c23)CCC(C)C4)no1 (configuration not stated) | 78.5% (active)
24 | CCOc1ccc2sc(NS(=O)(=O)c3ccc(N)cc3)nc2c1 | 5.24% (inactive)

Row | SMILES | inhibition
25 | COc1ccc(CNC(=O)CCCn2nc(C)c([N+](=O)[O-])c2C)cc1 | 11.7% (inactive)
26 | CCNC(=S)N1CCN(c2ncccn2)CC1 | 6.67% (inactive)
27 | C/C(Cc1ccccc1)=N\NC(=O)CNC(=O)c1ccc2c(c1)OCCO2 | 14.9% (inactive)
28 | Cc1ccc(Oc2cc(NC(=O)CCCn3nc(C)c([N+](=O)[O-])c3C)cc([N+](=O)[O-])c2)cc1 | 71.1% (active)
29 | O=C(Nc1cccnc1)c1cc([N+](=O)[O-])ccc1Cl | -9.19% (inactive)
30 | Cc1cccc(NC(=O)Nc2cccc(Oc3c(F)c(F)c(F)c(F)c3F)c2)c1 | 97.1% (active)
31 | CCCSc1nc2c(c(=O)[nH]c(=O)n2C)n1CCc1ccccc1 | 19.8% (inactive)
32 | COc1cc(C(CCN2CCN(c3ccccc3)CC2)c2c(OC)cc(OC)c3ccc(=O)oc23)cc(OC)c1OC (configuration not stated) | -15.7% (inactive)
33 | Cc1cc(=O)[nH]c2nnnn12 | 8.36% (inactive)
34 | CC(N=Cc1nc(-c2ccccc2)oc1O)c1ccccc1 (configuration not stated) | 28.4% (inactive)
35 | CSc1nnnn1-c1c(C)cc(C)cc1C | 3.56% (inactive)
36 | O=C(COc1ccc(Cl)cc1)N1CCN(c2cccc(C(F)(F)F)c2)CC1 | 86.3% (active)
37 | CCOC(=O)CN1CCC(c2ccccc2)CC1 | 8.89% (inactive)
38 | CC(C)Sc1nnc([C@H](Cc2ccccc2)NC(=O)OC(C)(C)C)o1 | 11.1% (inactive)
39 | C=CCn1c(Oc2ccc(C(=O)OC)cc2)nc2c1c(=O)n(C)c(=O)n2C | 3.03% (inactive)
40 | CC1CN(c2nc(Nc3ccccc3)nc(N)c2[N+](=O)[O-])CC(C)O1 (configuration not stated) | 9.58% (inactive)
41 | Cc1ccc(NC(=O)C/C(N)=N/O)cc1Cl | 1.88% (inactive)
42 | Cc1ccc(OCC(=O)N/N=C/c2ccncc2)cc1 | 10% (inactive)
43 | O=C(CSc1nc2ccccc2s1)Nc1ccc(C(=O)O)cc1 | -1.84% (inactive)
44 | COc1ccccc1-n1c(-c2cc(-c3ccco3)[nH]n2)n[nH]c1=S | -7.77% (inactive)
45 | O=C(Nc1ccccc1)Nc1ccc(C(F)(F)F)cn1 | -1.82% (inactive)
46 | C#CCNc1nc(C(C)C)nc2c1nnn2Cc1ccccc1F | 89.8% (active)
47 | CCOC(=O)c1cn[nH]c1NC(=S)Nc1ccccc1 | -6.82% (inactive)
